# Bioassay records from PubChem.
# SARS PLpro yeast: qHTS of Yeast-based Assay for SARS-CoV PLP | Potency, µM (highest dose often 32.9 µM), most hits filed as activators | S. cerevisiae expressing SARS-CoV PLpro, growth rescue | 0.19% of 330,000 active; calls by dose curve; note: nearly all actives have a fitted effect of over 55% in size
# Pf growth 48h: Primary qHTS for delayed death inhibitors of the malarial parasite plastid, 48 hour incubation | Potency, µM (highest dose often 28.7 µM), actives largely listed as inhibitors | 5.9% of 310,000 active | P. falciparum luciferase growth in erythrocytes, 48 h
#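 Cell-based growth assay: transgenic P. falciparum expressing firefly luciferase, cultured in red cells within RPMI 1640 containing 0.5% w/v Albumax, 24 mM bicarbonate and gentamycin. A drop in luciferase activity indicates inhibition.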
# Pf growth 96h: Primary qHTS for delayed death inhibitors of the malarial parasite plastid, 96 hour incubation. Potency, µM (titrated, usually from 28.7 µM), usual class: inhibitors. 6.9% of 320,000 active. P. falciparum luciferase reporter growth, 96 h
#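 Erythrocytes infected with luciferase-expressing P. falciparum were dispensed at 2% hematocrit and 0.05% parasitemia (final), then incubated with compounds 96 hours at 37 C in 5% CO2. Luminescence after detection reagent addition reported growth.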
# NS1 inh: qHTS Assay for Inhibitors of Influenza NS1 Protein Function | Potency, µM (titrated, usually from 46.1 µM) | 0.4% of 270,000 active | AID 2326, 2010; calls by dose curve; note: actives are rising curves; nearly all actives have a fitted effect of over 50% in size
#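 In this qHTS, NS1 from influenza A is expressed in budding yeast, where it slows growth. Cells are switched from glucose to 2% galactose medium (pH 6.0, -URA), treated with compound, and growth recovery is read at OD600.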
# RE007 growth inh: qHTS Assay for Inhibitors of the HIV-1 protein Vpr. S. pombe RE007 Vpr strain, BacTiter-Glo ATP luminescence, 24 h. Potency, µM (doses to about 92.2 µM), usual class: inhibitors. 0.21% of 360,000 active. AID 651644, 2012; active = well fitted falling curve with a large enough effect; inconclusive = small, poorly fitted or top-dose-only effect; inactive = no such curve, though single readings can be large or run the other way; note: nearly all actives have a fitted effect of over 50% in size
#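 Fission yeast RE007 carrying one integrated HIV-1 vpr copy, seeded at OD 0.01 in PMG+AL medium with 23 nL pinned compound. Grown 24 h at 30 degrees; viability read by BacTiter-Glo luminescence after 5 min.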
# A number is an active result; - = inactive; ? = inconclusive; . = not tested or not shown; [ ] = dose if it differs, or a comment. The list is not random: actives were taken first. Their share in the collection is about 9.5%. Unless noted, calls come from the whole dose curve; as a rule, active = well fitted inhibition curve with a large enough effect; inconclusive = small, poorly fitted or top-dose-only effect, or another doubt; inactive = no such curve, though single readings can be large or run the other way.
SMILES,SARS PLpro yeast,Pf growth 48h,Pf growth 96h,NS1 inh,RE007 growth inh
NC(=O)C/C=C\CC(N)=O,.,.,.,-,.
CCN(CC)CCNC(=O)CCc1c(C)nc2c(c(C)nn2-c2ccc(C)c(C)c2)c1C,-,13.1µM,-,-,-
COc1ccc(CN2CCNC(=O)C2CC(=O)N(C)Cc2nc(C)cs2)c(OC)c1 (stereo unspecified),-,-,?,-,-
O=C(NCC1CC1)c1onc(CSc2ccncc2)c1C(=O)NCC1CC1,-,-,-,-,-
Cn1nnc(NCc2cc(Br)ccc2OCc2ccccc2F)n1,-,?,-,-,-
CN(C)S(=O)(=O)c1cc(NC(=O)C2=COCCO2)ccc1Cl,-,-,12µM,.,-
CCCC1=Nc2cc(C(=O)N3CCN(c4ccccn4)CC3)ccc2Sc2ccc(C)cc21,-,9.28µM,?,-,-
COc1ccc(/C=C/C(=O)c2ccccc2O)cc1CN1CCOCC1,-,.,10µM,-,-
COc1ccc(NC(=O)CN(C)Cc2cccs2)cc1Cl,-,?,-,-,-
CO[C@H]1C[C@@H]2CC[C@@H](C)[C@@](O)(O2)C(=O)C(=O)N2CCCC[C@H]2C(=O)O[C@H]([C@H](C)C[C@@H]2CC[C@@H](O)[C@H](OC)C2)CC(=O)[C@H](C)C=C(C)[C@@H](O)[C@@H](OC)C(=O)[C@H](C)C[C@H](C)C=CC=CC=C1C,-,5.2µM,0.93µM,-,.
CC(NC(=O)c1cccc(S(=O)(=O)N2CCN(Cc3ccccc3)CC2)c1)c1ccc(Br)cc1 (stereo unspecified),?,?,?,-,-
Clc1ccc(NCc2ccsc2)cc1,-,-,-,-,.
O=S(=O)(NCCN1CCOCC1)c1cc(Cl)ccc1Cl,-,-,6.6µM,-,-
CN1CCN(C(=O)CCN2C(=O)/C(=C\c3ccc(Cl)cc3Cl)SC2=S)CC1,-,10µM,3.3µM,-,-
Cc1ccn(CCC(=O)Nc2ccc3c(c2)OCO3)n1,?,-,-,-,-
C=CCOC(=O)C(C#N)c1nc2ccccc2nc1N1CCN(c2ccccc2OC)CC1 (stereo unspecified),-,5.9µM,8.3µM,?,-
FC(F)Oc1ccc(NC(=S)N2CCc3ccccc32)cc1,-,-,-,-,-
CCCNC(=O)Cn1cnc2sc(C(=O)NCCN(CC)CC)c(C)c2c1=O,-,-,-,-,-
Cc1c(C(=O)Nc2ccc(OC(F)(F)F)cc2)sc2nc3n(c(=O)c12)CCC3,-,-,-,-,-
Cc1cc(C)n(-c2ccc(NC(=O)C3CCN(Cc4cnc(C)s4)CC3)cc2)n1,-,?,-,-,-
O=C(CCCc1c[nH]c2ccccc12)N1CCCCCC1,-,-,5.9µM,-,?
CCOC(=O)/C(=N\Nc1ccc(OC)cc1)c1csc(Nc2ccccc2)n1,-,.,10µM,-,-
COCCNC(=O)C1(C)CCCN(Cc2cc(C(F)(F)F)ccc2Cl)C1 (stereo unspecified),.,.,.,.,-
CCCC1=Nc2cc(C(=O)N3CCCC3)ccc2Sc2ccc(C)cc21,-,11.7µM,-,-,-
CCOC(=O)Cn1c(S(=O)(=O)Cc2ccccc2Cl)nc(-c2ccccc2)c1-c1ccccc1,-,9.3µM,2.6µM,?,-
SMILES,SARS PLpro yeast,Pf growth 48h,Pf growth 96h,NS1 inh,RE007 growth inh
COc1cccc(Oc2nc(-c3ccccc3O)nc3ccccc23)c1,-,-,-,-,-
Cc1cccc(-c2nc3ccc(C(=O)N4CCC5(CC4)OCCO5)cc3nc2-c2cccc(C)c2)c1,-,10.4µM,?,-,-
C=CCn1c(=O)c2c(nc(Br)n2Cc2ccccc2Cl)n(C)c1=O,-,?,11.7µM,-,-
COC(=O)C(Cc1c[nH]c2ccccc12)NC(=O)c1cccs1 (stereo unspecified),-,-,-,-,-
COc1ccc(Oc2nc(-c3ccccn3)nc3ccccc23)cc1,-,1.65µM,0.37µM,-,-
CCOC(=O)N1CCN(C(=O)C(CC(C)C)NS(=O)(=O)c2ccc3c(c2)oc(=O)n3C)CC1 (stereo unspecified),-,.,10µM,-,-
CCOC(=O)c1cc(C#N)c(N2CCNCC2)nc1C(F)(F)F,-,?,-,-,-
CCOC(=O)N1CCN(C(=O)c2oc3ccc(S(=O)(=O)N4CCCCCC4)cc3c2C)CC1,-,12µM,?,-,-
COc1ccccc1NS(=O)(=O)c1cc(C(=O)Nc2ccc(S(=O)(=O)Nc3onc(C)c3C)cc2)ccc1C,.,.,.,.,-
CCOc1ccc(CCNS(=O)(=O)c2ccc3c(c2)oc(=O)n3C)cc1OCC,-,-,13µM,-,-
Nc1c(C(=O)NCCC2=CCCCC2)sc2ccc(S(=O)(=O)N3CCCCC3)cc12,-,13µM,?,?,-
Cc1csc(NC(=O)CSc2nccn2C)n1,-,-,-,-,-
Cc1c(Cl)ccc2sc(NC(=O)c3ccco3)nc12,-,-,-,-,-
Nc1ccccc1S(=O)(=O)C(F)F,-,-,-,-,-
CC(C)C[C@H](NC(=O)c1cc2cc(Cl)ccc2n1C)C(=O)N1CCC(C(=O)O)CC1,-,-,-,-,-
CCOC(=O)C1CCCN(c2nc3ccccc3nc2C(C#N)C(=O)OCCOC)C1 (stereo unspecified),-,6.6µM,8.3µM,-,-
CCOC(=O)Cn1c(=O)c2c(nc(Br)n2Cc2ccccc2)n(C)c1=O,-,-,.,-,.
Cc1[nH]c(C)c(S(=O)(=O)N2CCN(c3ccccc3F)CC2)c1C(=O)N1CCCC1,-,-,-,-,-
Cc1nnc(SCC(=O)NC(C)(C)C)n1NCc1c(F)cccc1Cl,-,-,2.3µM,-,-
COc1ccc2c3c([nH]c2c1)[C@H]1C[C@H]2[C@H](C[C@@H](O)[C@H](OC)[C@H]2C(=O)O)CN1CC3,.,-,-,.,-
CC(=O)N1c2ccc(S(=O)(=O)N3CCC(C(=O)N4CCCCC4)CC3)cc2CC1C (stereo unspecified),-,?,?,-,-
CCN(CC)CCNCC(O)(c1ccc(Cl)cc1)c1ccc(Cl)cc1,-,?,12µM,.,-
O=P(O)(CCc1ccccn1)CN1CCOCC1,-,.,5.2µM,-,-
O=C(CNC(=O)c1ccc(Cl)c([N+](=O)[O-])c1)NCC1CCCO1 (stereo unspecified),-,-,-,-,-
CC(C)(C)C(=O)Nc1ccc(/C=C/C(=O)c2ccco2)cc1,-,-,?,-,-
CC[C@H]1OC(=O)[C@H](C)[C@@H](O[C@H]2C[C@@](C)(OC)[C@@H](O)[C@H](C)O2)C(C)[C@@H](O[C@@H]2O[C@H](C)C[C@H](N(C)C)[C@@H]2O)[C@](C)(OC)C[C@@H](C)C(=O)[C@H](C)[C@@H](O)[C@]1(C)O (stereo partly specified),.,13µM,1.3µM,.,.
CCOC(=O)C1=C(N)n2c(s/c(=C\c3ccco3)c2=O)=C(C(=O)OCC)C1c1ccco1 (stereo unspecified),-,?,.,?,-
COC(CNC(=O)CCc1c(C)nc2c(c(C)nn2-c2ccc(C)cc2)c1C)OC,-,2.62µM,-,-,-
Cc1c(C(=O)N2CCCCC2)oc2ccc(Br)cc12,-,-,-,.,-
COc1ccc(CCc2nnc(CCC(=O)NCc3ccc4ncccc4c3)o2)cc1,-,-,-,-,-
